Our source for the growth values is PubChem BioAssay (NCI).

SMILES strings stand for the structures. This is part of a sample that, as a whole, favours compounds with a hit. Of some 83,000 tested, about 20% had one in any assay.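 Activity criterion: percent growth below 10, measured after cells in 96-well plates were exposed to a single compound concentration for 48 hours.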 Unmarked numbers belong to inactive results. Calls of active or inactive are those of the source.

Some test systems named below: HCT-15 colon; HT29 colon; SNB-75 CNS; SNB-19 CNS; U251 CNS; SK-MEL-5 melanoma; UACC-62 melanoma; LOX IMVI melanoma; SK-MEL-28 melanoma; PC-3 prostate.
Holding throughout (assay): NCI-60 one-dose screen, 48 h (100 = growth as untreated, 0 = no growth, -100 = all killed)
What all share (conditions): 10 µM unless noted

Regarding `CCCCCCCCn1ccc2cc(NC(=O)Cn3cc(CN4CCOCC4)nn3)ccc21`, the growth in the assay with HCT-15 colon is 92.4%; in the assay on HT29 colon, 108%; in the assay with SNB-75 CNS, 100%; with SNB-19 CNS, 92.9%; in the assay with U251 CNS, 88.5%; in the assay with SK-MEL-5 melanoma, 86.7%. The growth in the assay on UACC-62 melanoma was 86.8%; with LOX IMVI melanoma, 102%; in the assay on SK-MEL-28 melanoma, 99.8%.

Take `N=c1c2c(=N)n3c(nc2nc2n1-c1ccccc1Sc1ccccc1-2)sc1cc(Cl)ccc13`: the growth in the assay with HCT-15 colon was 15.7%; with HT29 colon it was 26.4%; in the assay with SNB-75 CNS it was 53.4%; with SNB-19 CNS, 30.7%; in the assay with U251 CNS, 9.17% (active); in the assay on PC-3 prostate, 19.4%. Also, the growth with SK-MEL-5 melanoma was -12.8% (active); with UACC-62 melanoma it was 13.8%; with LOX IMVI melanoma, 13.5%; with SK-MEL-28 melanoma it was 25%.

As for `N=C(N)c1ccc(-c2ccc(-c3ccc(Cl)cc3Cl)s2)cc1F`, the growth is -75.7% (active) with HCT-15 colon; -29.4% (active) in the assay on HT29 colon; 20.7% with SNB-75 CNS; -34.3% (active) in the assay on SNB-19 CNS; -52.1% (active) with U251 CNS; 50.8% with SK-MEL-5 melanoma. The values for the growth with UACC-62 melanoma, in the assay on LOX IMVI melanoma and in the assay with SK-MEL-28 melanoma were -54% (active), -89.9% (active) and 83.7%, respectively.

On to `C=C1C(=O)O[C@H]2[C@H]1CC/C(Cn1cc(-c3cc(C(F)(F)F)cc(C(F)(F)F)c3)nn1)=C\CC[C@@]1(C)O[C@@H]21`, for which the growth was -90.6% (active) in the assay on HCT-15 colon; -86% (active) in the assay on HT29 colon; -96.6% (active) in the assay on SNB-75 CNS; -80.3% (active) in the assay with SNB-19 CNS; -97.6% (active) in the assay with U251 CNS; -99.5% (active) with SK-MEL-5 melanoma. The values for the growth in the assay with UACC-62 melanoma, in the assay on LOX IMVI melanoma and in the assay on SK-MEL-28 melanoma were -76.6% (active), -87.1% (active) and -82.7% (active), respectively.

`COc1cc(-c2nc3occn3c2-c2ccnc(NCCCNS(=O)(=O)c3ccccc3)n2)ccc1F`: the growth with HCT-15 colon was 37.5%; in the assay with HT29 colon it was 16.7%; in the assay with SNB-75 CNS, 102%; with SNB-19 CNS it was 78.2%; in the assay with U251 CNS, 73.4%; in the assay on SK-MEL-5 melanoma, -22.4% (active). Besides, the values for the growth in the assay with UACC-62 melanoma, with LOX IMVI melanoma and in the assay on SK-MEL-28 melanoma were 4.35% (active), 31.5% and 38%, respectively.

With `CC(C)CN1CC(C(=O)Nc2ccc3c(c2)-c2ccccc2C3)CC1=O` (centres undefined), the growth was 49.7% [50 µM] with HCT-15 colon; 87.8% [50 µM] in the assay on HT29 colon; 45.7% [50 µM] in the assay on SNB-75 CNS; 72.1% [50 µM] in the assay with SNB-19 CNS; 72.8% [50 µM] with U251 CNS; 69.4% [50 µM] with SK-MEL-5 melanoma. Besides, the values for the growth with UACC-62 melanoma, in the assay with LOX IMVI melanoma and in the assay on SK-MEL-28 melanoma were 47.3% [50 µM], 75.9% [50 µM] and 80% [50 µM], respectively.

For the molecule `CCOC(=O)n1cc(-c2nonc2-c2cn(C)c3ccccc23)c2ccccc21`, the growth with HCT-15 colon is 31.2%; in the assay with HT29 colon, 12.8%; with SNB-75 CNS, 16.3%; with SNB-19 CNS it was 35.3%; in the assay on U251 CNS it was 26.7%; in the assay on SK-MEL-5 melanoma, 46.3%. Also, the growth in the assay with UACC-62 melanoma was 30.6%; with LOX IMVI melanoma, 41.7%; with SK-MEL-28 melanoma, 57.4%.

Consider `C#CCOc1ccc2ncnc(Nc3cccc(NC(=O)CCl)c3)c2c1`, for which the growth with HCT-15 colon is 50.6%; in the assay with HT29 colon, 33.5%; in the assay with SNB-75 CNS it was 68.9%; with SNB-19 CNS, 71.8%; in the assay on U251 CNS, 62.2%; in the assay with PC-3 prostate, 70%. In addition, the growth in the assay on SK-MEL-5 melanoma is 68.3%; with UACC-62 melanoma it was 60.6%; in the assay on LOX IMVI melanoma it was -68.1% (active); in the assay on SK-MEL-28 melanoma, 90.6%.

With `CC1(C)C2CC=C(/C=N/NC(=O)C3CCC(=O)N3)C1C2` (centres undefined), the growth in the assay with HCT-15 colon is 104%; in the assay on HT29 colon, 106%; in the assay on SNB-75 CNS it was 91.6%; in the assay on SNB-19 CNS it was 106%; with U251 CNS it was 101%; with SK-MEL-5 melanoma, 101%. Moreover, the growth in the assay with UACC-62 melanoma is 99.2%; in the assay on LOX IMVI melanoma it was 96.9%; in the assay on SK-MEL-28 melanoma, 108%.

Turning to `Cn1c(O)c(C(/C=C/c2ccccc2)=Nc2ccccc2N)c(=O)n(C)c1=O`, the growth in the assay on HCT-15 colon is 91.5%; in the assay on HT29 colon, 72.1%; in the assay on SNB-75 CNS, 90.7%; with SNB-19 CNS, 101%; with U251 CNS, 101%; in the assay on SK-MEL-5 melanoma it was 75.4%. Further, the growth with UACC-62 melanoma was 76.1%; in the assay with LOX IMVI melanoma, 90.3%; in the assay with SK-MEL-28 melanoma, 120%.

`CCOc1ccc(NC(=O)c2cc(OC)c(OC)c(OC)c2)cc1`: the growth in the assay on HCT-15 colon was 31.8%; in the assay on HT29 colon, 11.5%; with SNB-75 CNS, 30.5%; with SNB-19 CNS, 49.6%; with U251 CNS, 30.1%; with SK-MEL-5 melanoma, 28.7%. The growth is 35.7% with UACC-62 melanoma, 35.5% with LOX IMVI melanoma and 66.4% in the assay on SK-MEL-28 melanoma.

As to `Nc1c(C(=O)Nc2cccc3ncccc23)sc2nc3c(cc12)C(=O)CCC3`, the growth in the assay on HCT-15 colon is 52.9%; in the assay on HT29 colon, 35.9%; with SNB-75 CNS, 43.7%; with SNB-19 CNS, 38%; with U251 CNS, 57.5%; with SK-MEL-5 melanoma, 30.3%. Besides, the growth in the assay on UACC-62 melanoma was 17.8%; in the assay with LOX IMVI melanoma it was 55%; in the assay on SK-MEL-28 melanoma, 49%.

Turning to `CN1CCN(c2ccc(NC(=O)c3cncnc3Nc3ccc4c(ccn4Cc4cccc(F)c4)c3)cc2)CC1`, the growth in the assay with HCT-15 colon was -6.2% (active); in the assay on HT29 colon it was -39.8% (active); in the assay on SNB-75 CNS, 67.4%; in the assay on SNB-19 CNS it was 77.7%; with U251 CNS it was 6.24% (active); with SK-MEL-5 melanoma, 59.6%. The growth was 54.3% with UACC-62 melanoma, -80.9% (active) in the assay with LOX IMVI melanoma and -85.2% (active) with SK-MEL-28 melanoma.
